Experimental findings from PubChem BioAssay (NCATS) are described below.

The target of experiment [1] is Peroxisome proliferator-activated receptor delta (Homo sapiens) (UniProt Q03181). The experiment in a line: qHTS assay for small molecule agonists of peroxisome proliferator-activated receptor delta signaling (AID 588534). The procedure, abridged: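 Agonist-mode beta-lactamase reporter readout (CCF4 dye, 2 h at RT) after 18 h at 37 °C exposure to a titration; Hill-equation fitting gave EC50 and maximal response.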

In experiment [2] the target is Nuclear receptor ROR-gamma (Homo sapiens) (UniProt P51449). The experiment in a line: qHTS assay for small molecule antagonists of the retinoid-related orphan receptor gamma (ROR-gamma) signaling pathway (AID 651802; active = well fitted curve in the direction sought with a large enough effect; an effect the other way counts as inactive or inconclusive;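 also: CHO cells with doxycycline-induced ROR-gamma expression; luciferase reporter luminescence driven by ROR response element; series mostly up to about 92 µM; nearly all actives have a fitted effect of over 60% in size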). The procedure, abridged:
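Luminescence (One-Glo, 30 min RT) measured 16 h after compound addition and doxycycline induction at 37C. Reporter: RORE-luciferase under TET-inducible ROR-gamma in CHO cells.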

In experiment [3] the target is Voltage-gated inwardly rectifying potassium channel KCNH2 (Homo sapiens) (UniProt Q12809). Briefly: qHTS Assay for Small Molecule Inhibitors of the Human hERG Channel Activity (AID 588834; active = well fitted curve in the direction sought with a large enough effect; an effect the other way counts as inactive or inconclusive;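 also: potency is read from the fitted curve at half-maximal effect; lower thallium flux fluorescence means stronger hERG block; nearly all actives have a fitted effect of over 50% in size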). The gist of the method: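 In hERG-transduced U2OS cells, dye-loaded for 1 hr at room temperature in dark, test compounds incubated 10 min at 37 °C before thallium stimulation. AC50 values derived by Hill modelling of concentration-response.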

For experiment [4], the target named is Peroxisome proliferator-activated receptor gamma (Homo sapiens) (UniProt P37231). Briefly: qHTS assay for small molecule agonists of peroxisome proliferator-activated receptor gamma signaling (AID 588536; active = well fitted curve in the direction sought with a large enough effect in the signal ratio, with a control signal flat, not every such curve was filed as active; the % refers to the signal ratio). The gist of the method:
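Using GeneBLAzer HEK293 cells, response was quantified by CCF4 fluorescence and normalized between basal DMSO (0%) and rosiglitazone 2 uM (100%); curves yielded half-maximal stimulation concentration and efficacy.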

Experiment [5] has the same target. The experiment in a line: qHTS assay for small molecule antagonists of peroxisome proliferator-activated receptor gamma signaling (AID 588537; active = well fitted inhibition curve with a large enough effect in the signal ratio, with a control signal flat, not every such curve was filed as active; the % refers to the signal ratio;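 also: reporter cells co-stimulated with 50 nM rosiglitazone agonist during compound treatment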). The procedure, abridged: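 Compounds are tested as concentration series for inhibition of rosiglitazone-driven (50 nM) reporter expression in GeneBLAzer PPAR-gamma-UAS-bla HEK293 cells. After 16 h at 37 C, CCF4 substrate is added for 2 h at room temperature and blue/green fluorescence is measured.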

Experiment [6] addresses Vitamin D3 receptor (Homo sapiens) (UniProt P11473). The experiment in a line: qHTS assay for small molecule agonists of vitamin D receptor signaling (AID 588543). The gist of the method:
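GeneBLAzer VDR-UAS-bla HEK293T cells in 2% charcoal-stripped FBS medium were dosed with compound titrations for 16 h at 37 °C; CCF4 β-lactamase readout (405 nm ex, 460/530 nm em). EC50 and efficacy from Hill fits, normalized to 50 nM calcitriol (100%) and DMSO (0%).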

A short description of experiment [7]: qHTS assay for small molecule antagonists of retinoid X receptor alpha signaling (AID 588546; active = well fitted inhibition curve with a large enough effect in the signal ratio, with a control signal flat, not every such curve was filed as active; the % refers to the signal ratio;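 also: cells stimulated with 9-cis-retinoic acid as agonist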). As to conditions: HEK293T RXRa-UAS-bla, beta-lactamase ratio, antagonist mode; measured here: W530 green channel, cytotoxicity proxy. The gist of the method: (§1)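 Beta-lactamase reporter inhibition, read as CCF4 fluorescence ratio (ex 405, em 460/530 nm) after 2 h at RT. HEK293T UAS-bla cells, 2500/well, were stimulated with 9-cis-RA at 500 or 100 nM final alongside test compound for 18 h at 37 C.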

Experiment [8] can be described thus: qHTS assay for environmental chemicals that activate the Aryl hydrocarbon Receptor (AhR) signaling pathway (AID 651777; active = well fitted curve in the direction sought with a large enough effect; an effect the other way counts as inactive or inconclusive; also: nearly all actives have a fitted effect of over 15% in size; also: potency is read from the fitted curve at half-maximal effect). Particulars: 1A2-DRE human hepatoma cells, luciferase, 24 h; activation: stronger effect = higher value. The procedure, abridged: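 AhR activation is scored as a rise in luciferase from a stable DRE–CYP1A2 promoter construct in human hepatoma cells. Treatment lasts 24 hr at 37 C; detection uses One-Glo after 30 min at room temperature.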

For experiment [9], the target named is Peroxisome proliferator-activated receptor alpha (Homo sapiens) (UniProt Q07869). Briefly: qHTS assay for small molecule agonists of the peroxisome proliferator-activated receptor alpha (PPARalpha) signaling pathway (AID 651778; active = well fitted curve in the direction sought with a large enough effect; an effect the other way counts as inactive or inconclusive). As to conditions: PathHunter PPARalpha complementation, chemiluminescence, 6 h; max response: stronger effect = higher value. The procedure, abridged: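 Cells plated at 2,000/well and held overnight at 37 C, 5% CO2, then compound added by pin tool for 6 hr; after PathHunter detection reagent and 60 min at room temperature, chemiluminescence from enzyme complementation was read.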

A short description of experiment [10]: qHTS assay for small molecule agonists of the antioxidant response element (ARE) signaling pathway measured by Nrf2-dependant transcriptional activity (AID 720636; active = well fitted curve in the direction sought with a large enough effect in the repeat runs; an effect the other way counts as inactive or inconclusive;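 also: HepG2 cells with an ARE-driven luciferase reporter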). The gist of the method: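 First, ARE-luc HepG2 cells attached for 6 hr at 37 C in 1% dialyzed FBS medium. Next, compound or DMSO was added and incubated 16 hr. Finally, ONE-Glo reagent was added and luminescence measured after 30 min.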

Experiment [11] can be described thus: qHTS assay for small molecule agonists of the antioxidant response element (ARE) signaling pathway measured by Nrf2-dependant transcriptional activity - cell viability counter screen (AID 720653; active = well fitted curve in the direction sought with a large enough effect in the repeat runs; an effect the other way counts as inactive or inconclusive). Particulars: ARE-bla HepG2 viability, CellTiter-Glo ATP luminescence, 16 h; max response: stronger effect = lower value. The procedure, abridged:
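ARE-bla HepG2 cells (2,000/well) rested 5 hrs at 37C/5% CO2, then exposed to compounds in DMSO for 16 hrs. Viability was read in the same wells as intracellular ATP by luminescence, 30 min at room temperature after reagent addition.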

The nature of experiment [12]: qHTS assay for cell viability of HEK293 cells (AID 743288; active = well fitted curve in the direction sought with a large enough effect; an effect the other way counts as inactive or inconclusive; also: nearly all actives have a fitted effect of over 50% in size). As to conditions: ATP luminescence (CellTiter-Glo), 18 h; max response: stronger effect = lower value. The procedure, abridged: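 After 18 h compound exposure at 37 C, parental HEK293 cells (2,000/well) are lysed with CellTiter-Glo and luminescence is read following 30 min at room temperature.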
The target in experiment [13] is Vitamin D3 receptor (Homo sapiens) (UniProt P11473). Briefly: qHTS assay for small molecule antagonists of vitamin D receptor signaling (AID 588541).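 Also: receptor activated by calcitriol during compound treatment; series mostly up to about 77 µM.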 The procedure, abridged:
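VDR-UAS-bla HEK293T cells (2000/well, 2% charcoal-stripped FBS) were treated with titrated compounds plus 1-alpha,25-dihydroxyvitamin D3 (50 nM or 3 nM final) for 16 h at 37 C. CCF4 beta-lactamase fluorescence was read; Hill fits gave IC50.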

Experiment [14] has as its target Retinoic acid receptor RXR-alpha (Homo sapiens) (UniProt P19793). The experiment in a line: qHTS assay for small molecule agonists of retinoid X receptor alpha signaling (AID 588544).
For experiment [15] the target is unchanged. Briefly: qHTS assay for small molecule antagonists of retinoid X receptor alpha signaling (AID 588546).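 Also: cells stimulated with 9-cis-retinoic acid as agonist.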 As to conditions: HEK293T RXRa-UAS-bla, beta-lactamase ratio, antagonist mode. The procedure, abridged: as §1
Experiment [16] concerns the target Thyroid hormone receptor beta (Homo sapiens) (UniProt P10828). Briefly: qHTS assay for small molecule antagonists of thyroid hormone receptor beta signaling (AID 588547; active = well fitted inhibition curve with a large enough effect in the signal ratio, with a control signal flat, not every such curve was filed as active; the % refers to the signal ratio;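 also: cells stimulated with 0.4 nM T3 agonist during compound exposure; series mostly up to about 77 µM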). As to conditions: TR-UAS-bla HEK293, beta-lactamase ratio, antagonist mode, 18 h. The procedure, abridged:
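TR-UAS-bla GripTite HEK293 cells in 2% charcoal/dextran FBS medium were preincubated 4 h at 37 C, given compound (0.59 nM to 92 uM) plus 0.4 nM T3 (final) for 18 h, then CCF4 for 2 h at RT; Hill fit gave IC50.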

Experiment [17] is described as follows: qHTS assay for small molecule activators of the p53 signaling pathway (AID 651743; active = well fitted activation curve with a large enough effect in the signal ratio, not every such curve was filed as active; the % refers to the signal ratio; also: series mostly up to about 92 µM). As to conditions: HCT-116 p53RE-bla, beta-lactamase FRET ratio, 16 h; activation: stronger effect = higher value. The procedure, abridged:
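Agonist-mode quantitative HTS in HCT-116 cells carrying a p53-response-element beta-lactamase reporter; 16 h compound treatment at 37 C, then FRET substrate loading for 2 h at room temperature and fluorescence read.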

Experiment [18] can be described thus: qHTS assay for small molecule activators of the nuclear factor-kappa B (NF-kB) signaling pathway (AID 651749; active = well fitted activation curve with a large enough effect in the signal ratio; the % refers to the signal ratio; also: series mostly up to about 77 µM). Particulars: NF-kB-bla ME-180 cells, beta-lactamase FRET ratio, 16 h; activation: stronger effect = higher value. The gist of the method:
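Human ME-180 cervical cells with an NF-kB-bla construct; compounds added via 23 nL pin transfer, DMSO as vehicle; incubation 16 hr. Reporter activity measured by FRET disruption.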

Experiment [19] in a line: qHTS assay for cell viability of the p53RE-bla HCT-116 cell line (AID 743292; active = well fitted curve in the direction sought with a large enough effect; an effect the other way counts as inactive or inconclusive; also: nearly all actives have a fitted effect of over 55% in size). The gist of the method: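 Quantitative high-throughput format: compounds in DMSO were pinned onto p53RE-bla HCT-116 cells (4,000/well) and incubated 16 h at 37 C. Total intracellular ATP, read by CellTiter-Glo luminescence, reflects viable cell number.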
The target in experiment [20] is Nuclear receptor subfamily 1 group I member 2 (Rattus norvegicus) (UniProt Q9R1A7). Briefly: qHTS assay for small molecule activators of the rat pregnane X receptor (rPXR) signaling pathway (AID 651751; call rule not given here). Particulars: rPXR reporter cells, luciferase (One-Glo), 24 h.
Experiment [21] is described as follows: qHTS assay for small molecule activators of the human pregnane X receptor (PXR) signaling pathway (AID 720659; call rule not given here).

Records with an inconclusive call do not appear. A call without a number means that no potency is given here. Active and inactive are the calls of the source. Unless noted, calls follow the shape of the full dose curve.

Chain of Peroxisome proliferator-activated receptor gamma (Homo sapiens) (P37231 whole entry, looked up): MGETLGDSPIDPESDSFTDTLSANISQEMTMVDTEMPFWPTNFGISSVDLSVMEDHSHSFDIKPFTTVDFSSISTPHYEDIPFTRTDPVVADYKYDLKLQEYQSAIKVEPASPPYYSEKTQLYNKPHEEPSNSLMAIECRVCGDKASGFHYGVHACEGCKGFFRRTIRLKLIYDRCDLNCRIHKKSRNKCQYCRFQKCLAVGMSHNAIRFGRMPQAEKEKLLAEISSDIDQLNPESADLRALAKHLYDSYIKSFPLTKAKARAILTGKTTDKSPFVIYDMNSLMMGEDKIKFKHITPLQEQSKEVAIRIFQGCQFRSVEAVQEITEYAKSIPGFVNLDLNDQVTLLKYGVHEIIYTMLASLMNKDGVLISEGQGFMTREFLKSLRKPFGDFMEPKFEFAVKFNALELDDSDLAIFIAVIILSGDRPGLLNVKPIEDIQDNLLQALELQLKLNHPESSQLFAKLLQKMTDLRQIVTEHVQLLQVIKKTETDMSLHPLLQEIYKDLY
Chain of Vitamin D3 receptor (Homo sapiens) (P11473 whole entry, looked up): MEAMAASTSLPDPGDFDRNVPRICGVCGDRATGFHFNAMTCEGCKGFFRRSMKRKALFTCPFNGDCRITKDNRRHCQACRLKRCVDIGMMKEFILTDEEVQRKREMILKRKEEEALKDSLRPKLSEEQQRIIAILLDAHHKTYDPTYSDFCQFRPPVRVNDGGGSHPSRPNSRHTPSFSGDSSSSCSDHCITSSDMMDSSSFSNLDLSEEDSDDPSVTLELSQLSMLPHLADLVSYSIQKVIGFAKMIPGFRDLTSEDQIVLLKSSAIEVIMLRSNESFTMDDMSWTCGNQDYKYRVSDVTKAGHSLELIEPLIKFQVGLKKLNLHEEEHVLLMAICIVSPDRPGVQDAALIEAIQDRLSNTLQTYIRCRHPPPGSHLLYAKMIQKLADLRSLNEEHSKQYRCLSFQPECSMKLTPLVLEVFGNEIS
Chain of Peroxisome proliferator-activated receptor delta (Homo sapiens) (Q03181 whole entry, looked up): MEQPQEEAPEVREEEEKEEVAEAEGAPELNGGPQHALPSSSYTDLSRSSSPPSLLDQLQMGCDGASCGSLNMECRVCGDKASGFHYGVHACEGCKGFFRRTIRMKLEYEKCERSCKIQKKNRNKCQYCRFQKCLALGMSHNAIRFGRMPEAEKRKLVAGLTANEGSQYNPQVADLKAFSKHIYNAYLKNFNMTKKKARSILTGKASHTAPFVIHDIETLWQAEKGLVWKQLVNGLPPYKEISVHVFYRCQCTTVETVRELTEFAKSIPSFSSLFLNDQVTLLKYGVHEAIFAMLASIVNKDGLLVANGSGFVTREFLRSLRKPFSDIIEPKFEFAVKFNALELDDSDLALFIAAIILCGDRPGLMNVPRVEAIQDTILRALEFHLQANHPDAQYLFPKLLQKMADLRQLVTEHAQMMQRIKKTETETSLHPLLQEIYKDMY
Chain of Nuclear receptor ROR-gamma (Homo sapiens) (P51449 whole entry, looked up): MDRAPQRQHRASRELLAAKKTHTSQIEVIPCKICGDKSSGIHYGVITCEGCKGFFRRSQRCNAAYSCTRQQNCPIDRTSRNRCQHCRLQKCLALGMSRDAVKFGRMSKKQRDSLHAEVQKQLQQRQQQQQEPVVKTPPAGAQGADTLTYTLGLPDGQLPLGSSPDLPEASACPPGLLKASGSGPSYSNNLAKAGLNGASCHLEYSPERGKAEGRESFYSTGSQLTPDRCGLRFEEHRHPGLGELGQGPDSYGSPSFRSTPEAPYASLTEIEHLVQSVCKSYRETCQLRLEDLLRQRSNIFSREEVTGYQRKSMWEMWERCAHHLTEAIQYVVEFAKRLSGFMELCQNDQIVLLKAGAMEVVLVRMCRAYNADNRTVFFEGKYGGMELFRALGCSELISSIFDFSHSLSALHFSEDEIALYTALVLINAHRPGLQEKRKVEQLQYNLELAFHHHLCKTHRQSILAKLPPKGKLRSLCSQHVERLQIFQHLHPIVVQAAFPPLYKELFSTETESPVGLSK
Chain of Retinoic acid receptor RXR-alpha (Homo sapiens) (P19793 whole entry, looked up): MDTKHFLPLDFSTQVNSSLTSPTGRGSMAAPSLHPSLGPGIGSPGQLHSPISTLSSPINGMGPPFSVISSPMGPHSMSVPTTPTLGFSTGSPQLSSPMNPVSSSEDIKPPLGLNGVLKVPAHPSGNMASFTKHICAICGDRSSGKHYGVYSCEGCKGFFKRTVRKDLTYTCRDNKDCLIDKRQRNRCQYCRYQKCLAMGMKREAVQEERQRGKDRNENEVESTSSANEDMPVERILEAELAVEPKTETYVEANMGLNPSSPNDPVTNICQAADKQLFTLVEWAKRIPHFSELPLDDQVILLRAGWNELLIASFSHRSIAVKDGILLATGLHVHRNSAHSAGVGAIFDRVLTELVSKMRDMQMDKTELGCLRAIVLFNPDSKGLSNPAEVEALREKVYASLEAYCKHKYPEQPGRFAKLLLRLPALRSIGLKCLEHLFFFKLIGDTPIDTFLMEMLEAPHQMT
Chain of Thyroid hormone receptor beta (Homo sapiens) (P10828 whole entry, looked up): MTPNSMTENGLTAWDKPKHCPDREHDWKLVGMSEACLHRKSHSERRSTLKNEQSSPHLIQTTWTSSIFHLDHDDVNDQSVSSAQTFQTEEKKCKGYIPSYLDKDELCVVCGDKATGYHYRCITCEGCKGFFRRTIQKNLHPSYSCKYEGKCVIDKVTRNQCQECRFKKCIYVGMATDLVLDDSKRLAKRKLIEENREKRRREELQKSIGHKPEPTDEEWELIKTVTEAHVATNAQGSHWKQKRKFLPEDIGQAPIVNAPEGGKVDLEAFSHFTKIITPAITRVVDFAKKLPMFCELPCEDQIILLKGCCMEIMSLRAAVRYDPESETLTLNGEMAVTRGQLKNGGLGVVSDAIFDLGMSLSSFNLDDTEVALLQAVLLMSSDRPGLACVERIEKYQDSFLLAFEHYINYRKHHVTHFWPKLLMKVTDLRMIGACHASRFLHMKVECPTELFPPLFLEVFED
Chain of Voltage-gated inwardly rectifying potassium channel KCNH2 (Homo sapiens) (Q12809 whole entry, looked up): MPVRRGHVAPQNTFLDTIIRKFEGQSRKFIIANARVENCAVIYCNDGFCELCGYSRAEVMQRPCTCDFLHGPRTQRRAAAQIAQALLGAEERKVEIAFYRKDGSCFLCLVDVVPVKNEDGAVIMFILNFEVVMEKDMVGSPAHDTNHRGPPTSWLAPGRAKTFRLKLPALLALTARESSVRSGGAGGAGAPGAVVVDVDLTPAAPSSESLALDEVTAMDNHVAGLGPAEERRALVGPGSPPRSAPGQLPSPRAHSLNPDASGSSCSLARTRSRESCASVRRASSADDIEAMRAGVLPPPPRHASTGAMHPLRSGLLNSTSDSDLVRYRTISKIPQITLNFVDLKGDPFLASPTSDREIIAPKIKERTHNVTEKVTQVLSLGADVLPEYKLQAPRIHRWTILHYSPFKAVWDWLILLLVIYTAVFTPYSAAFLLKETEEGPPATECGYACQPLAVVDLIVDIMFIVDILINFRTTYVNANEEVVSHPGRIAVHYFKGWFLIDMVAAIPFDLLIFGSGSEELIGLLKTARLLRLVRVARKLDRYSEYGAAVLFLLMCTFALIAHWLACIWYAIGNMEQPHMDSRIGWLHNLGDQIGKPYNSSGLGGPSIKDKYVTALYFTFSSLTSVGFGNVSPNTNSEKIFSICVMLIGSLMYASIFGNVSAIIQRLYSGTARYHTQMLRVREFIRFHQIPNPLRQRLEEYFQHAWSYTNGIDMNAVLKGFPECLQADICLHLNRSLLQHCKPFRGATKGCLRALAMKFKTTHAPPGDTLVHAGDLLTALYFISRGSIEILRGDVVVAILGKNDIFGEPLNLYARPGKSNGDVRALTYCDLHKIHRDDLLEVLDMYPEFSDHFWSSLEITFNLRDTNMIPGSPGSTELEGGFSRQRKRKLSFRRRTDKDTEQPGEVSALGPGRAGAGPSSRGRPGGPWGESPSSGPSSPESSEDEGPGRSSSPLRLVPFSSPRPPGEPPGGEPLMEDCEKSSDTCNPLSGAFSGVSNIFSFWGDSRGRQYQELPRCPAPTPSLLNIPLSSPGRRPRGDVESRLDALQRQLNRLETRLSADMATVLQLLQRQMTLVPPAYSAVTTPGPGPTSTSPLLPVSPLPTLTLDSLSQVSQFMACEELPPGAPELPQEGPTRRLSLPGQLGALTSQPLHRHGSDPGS
Chain of Peroxisome proliferator-activated receptor alpha (Homo sapiens) (Q07869 whole entry, looked up): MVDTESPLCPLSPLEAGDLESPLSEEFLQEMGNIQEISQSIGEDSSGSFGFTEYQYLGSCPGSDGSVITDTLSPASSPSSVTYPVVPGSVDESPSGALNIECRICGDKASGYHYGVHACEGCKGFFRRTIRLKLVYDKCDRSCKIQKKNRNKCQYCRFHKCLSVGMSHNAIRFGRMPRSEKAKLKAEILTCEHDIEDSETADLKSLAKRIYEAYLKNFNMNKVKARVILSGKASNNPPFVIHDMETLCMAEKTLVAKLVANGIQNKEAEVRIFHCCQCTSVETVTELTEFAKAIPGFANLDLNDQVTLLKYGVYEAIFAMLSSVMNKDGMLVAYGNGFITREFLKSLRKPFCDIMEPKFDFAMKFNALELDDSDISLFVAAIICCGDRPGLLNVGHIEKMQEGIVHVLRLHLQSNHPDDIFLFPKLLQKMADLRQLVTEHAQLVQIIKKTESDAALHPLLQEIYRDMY
Chain of Nuclear receptor subfamily 1 group I member 2 (Rattus norvegicus) (Q9R1A7 whole entry, looked up): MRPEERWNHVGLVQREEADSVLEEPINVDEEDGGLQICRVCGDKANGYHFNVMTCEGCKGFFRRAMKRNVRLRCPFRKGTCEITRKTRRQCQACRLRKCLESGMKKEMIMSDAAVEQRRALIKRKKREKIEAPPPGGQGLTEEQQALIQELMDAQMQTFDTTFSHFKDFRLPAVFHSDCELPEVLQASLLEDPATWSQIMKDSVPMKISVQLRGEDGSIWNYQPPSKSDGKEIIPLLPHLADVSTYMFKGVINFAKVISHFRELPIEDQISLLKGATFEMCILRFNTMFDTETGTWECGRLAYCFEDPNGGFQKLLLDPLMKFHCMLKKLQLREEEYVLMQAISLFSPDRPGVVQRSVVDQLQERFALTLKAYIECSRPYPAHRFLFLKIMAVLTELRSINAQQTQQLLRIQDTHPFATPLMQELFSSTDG

As to `NC(=O)CCCCC(N)=O`, in experiment [1], the call was inactive.
Regarding `CCOc1ccc(NC(C)=O)cc1N`, the result in experiment [1] was inactive.
Same read-out and setting: to `CCCCCCC(O)CCCCCCCCCCC(=O)OC` (configuration not stated) belongs “inactive”; to `O=C(Cl)c1ccc(C(=O)Cl)cc1`, “inactive”; to `C[Si]1(C)O[Si](C)(C)O[Si](C)(C)O[Si](C)(C)O[Si](C)(C)O1`, “inactive”.
The same measure, in the same setting: to `CCCCCC/C(C=O)=C\c1ccccc1` belongs “inactive”; to `CC(=O)OC(C)(C)C1CC=C(C)CC1` (configuration not stated), “inactive”.
Take `CCCCCCCCCCCCCCC(=O)OC`: the result in experiment [1] was inactive.
Still for that read-out and setting: to `Nc1cc([N+](=O)[O-])ccc1C(=O)O` belongs “inactive”.
On the same count and under the same terms, to `CCCCNCC` belongs “inactive”; to `CC(O)COC(C)(C)C` (configuration not stated), “inactive”; to `CC(C)(N=C=O)c1cccc(C(C)(C)N=C=O)c1`, “inactive”.
The same measure, in the same setting: to `O=[N+]([O-])c1ccc(Cl)cc1Cl` belongs “inactive”; to `CC(=O)c1ccc([N+](=O)[O-])cc1`, “inactive”.
For `Oc1ccc2cc(SSc3ccc4cc(O)ccc4c3)ccc2c1`, in [1], the outcome was inactive.
The same measure, in the same setting: to `Cc1cccc2cccnc12` belongs “inactive”; to `CC1(C)CC(N)CC(C)(CN)C1` (configuration not stated), “inactive”.
The same measure, in the same setting: to `CC1=CC2C3CC(C=C3C)C2C1` (configuration not stated) belongs “inactive”; to `O=c1oc(=O)c2cc3c(=O)oc(=O)c3cc12`, “inactive”.
On the same count and under the same terms, to `Cc1cccc(C)c1[N+](=O)[O-]` belongs “inactive”.
On to `CC/C=C1/OC(=O)c2ccccc21`, for which the result in [1] was inactive.
The same measure, in the same setting: to `ICCc1ccccc1` belongs “inactive”; to `CN(C)c1cccc(O)c1`, “inactive”; to `CC(C)(C)C(O)/C(=C\c1ccc(Cl)cc1)n1cncn1` (configuration not stated), “inactive”.
Still for that read-out and setting: to `CCCCCCCCN` belongs “inactive”.
Regarding `Cc1cc(-c2ccc(N=Nc3cc(S(=O)(=O)O)c4ccccc4c3N)c(C)c2)ccc1N=Nc1cc(S(=O)(=O)O)c2ccccc2c1N`, the result in experiment [1] was inactive.
In the case of `Nc1cccc(S(=O)(=O)O)c1`, the outcome in [1] was inactive.
`CS(=O)(=O)c1ccc(Cl)cc1`: the result in experiment [1] was inactive.
The same measure, in the same setting: to `CC(C)C(C)C` belongs “inactive”; to `O=C(O)c1ccc(Cl)cc1Cl`, “inactive”; to `CCCCCCCC(=O)OC`, “inactive”.
As to `NC(=O)c1cccc([N+](=O)[O-])c1`, the compound was called inactive in experiment [1].
For the compound `C=CCOC(=O)CC(C)C`, in experiment [1], the result was inactive.
On the same count and under the same terms, to `CCOC(=O)OCC` belongs “inactive”.
Turning to `C[C@]12CC[C@@H]3c4ccc(O)cc4CC[C@H]3[C@@H]1CC[C@H]2O`, the result in [1] was inactive.
As for `CC1CCCO1` (configuration not stated), the outcome in experiment [1] was inactive.
On to `Cc1cccc(C(=O)O)c1`, for which the outcome in experiment [1] was inactive.
On to `C[C@@H]1O[C@@H](O[C@@H]2[C@@H](O)[C@H](OCCc3ccc(O)c(O)c3)O[C@H](CO[C@@H]3O[C@H](CO)[C@@H](O)[C@H](O)[C@H]3O)[C@H]2OC(=O)/C=C/c2ccc(O)c(O)c2)[C@H](O)[C@H](O)[C@H]1O`, for which the outcome in experiment [1] was inactive.
In the case of `C=C(C#N)C(=O)OCC`, the call in experiment [1] was inactive.
`OCC(CBr)(CBr)CBr`: the compound was classed as inactive in experiment [1]. In [2], the Potency entry was “inactive”.
For `c1ccc2c(c1)Oc1ccccc1S2`, the compound was called inactive in [1]. Moreover, the Potency in experiment [3] is 28.2 µM (active).
As to `CCOP(=O)(SC(C)CC)N1CCSC1=O` (configuration not stated), the compound was called inactive in experiment [1] and in experiment [6]. Besides, the Potency result in experiment [4], in experiment [5] and in experiment [10] was “inactive” each time. Moreover, the max response in [7] is -8.5%; in [9] it was 1.22% (inactive); in experiment [11], 14.1% (inactive); in experiment [12], 6.21% (inactive). Moreover, in experiment [8], the activation was -0.193% (inactive).
As to `Cc1cccc(C)c1`, in [1], the call was inactive. The Potency entry in experiment [2] was “inactive”.
For `O=C1OC(=O)c2c(Br)c(Br)c(Br)c(Br)c21`, the compound was called inactive in experiment [1]. For the same compound, the Potency result in [2] was “inactive”.
As to `CC1=NNC(=O)N(/N=C/c2cccnc2)C1`, the compound was classed as inactive in [1], in experiment [6] and in experiment [21]. The Potency entry in experiment [4], in experiment [5], in experiment [13], in experiment [14], in [10] and in [19] was “inactive” throughout. The max response in experiment [7] was -9.27%; in [15], -13.2% (inactive); in [11] it was -9.52% (inactive); in experiment [12], -11.1% (inactive); in experiment [20], -1.81% (inactive). In addition, the activity change % (negative = inhibition) in experiment [16] was -22% (inactive). Besides, the figures for the activation in [17], in experiment [18] and in experiment [8] were 3.81% (inactive), 0.0556% (inactive) and -0.299% (inactive), respectively.
On to `O=C(Nc1ccccc1)c1ccccc1O`, for which the compound was called inactive in experiment [1]. Moreover, the Potency in experiment [8] was 44.7 µM (active).
